Data published in article PMC11006913.
Changes are numbered by the printed parent chain.

What was measured:
Assay in all cases: PBM; 200 nM protein, PBS
Details in all cases: dsDNA, one strand shown
NKX2-5 [1] = target: NKX2-5 (Homo sapiens, UniProt P52952 125-210, R139K)
NKX2-4 [2] = target: T1, NKX2-4 (Homo sapiens, UniProt Q9H2Z4 175-261, P217L)
T1 sequence: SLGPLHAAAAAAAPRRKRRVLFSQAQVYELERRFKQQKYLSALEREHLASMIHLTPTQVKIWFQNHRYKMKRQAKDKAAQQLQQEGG

NKX2-4 [3] = target: T2, NKX2-4 (Homo sapiens, UniProt Q9H2Z4 175-261, T231S)
T2 sequence: T1 sequence with L43P, T57S

NKX2-4 [4] = target: T3, NKX2-4 (Homo sapiens, UniProt Q9H2Z4 175-261)
T3 sequence: T1 sequence with L43P

NKX2-6 [5] = target: T4, NKX2-6 (Homo sapiens, UniProt A6NCS4 118-204, R150C)
T4 sequence: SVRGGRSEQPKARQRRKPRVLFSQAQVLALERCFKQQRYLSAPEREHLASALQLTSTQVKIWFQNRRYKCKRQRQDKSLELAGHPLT

NKX2-6 [6] = target: T5, NKX2-6 (Homo sapiens, UniProt A6NCS4 118-204)
T5 sequence: T4 sequence with C33R

NKX2-4 [7] = target: T6, NKX2-4 (Homo sapiens, UniProt Q9H2Z4 175-261, R246Q)
T6 sequence: T1 sequence with L43P, R72Q

NKX2-6 [8] = target: T7, NKX2-6 (Homo sapiens, UniProt A6NCS4 118-204, F151L)
T7 sequence: T4 sequence with C33R, F34L

NKX2-5 [9] = target: NKX2-5 (Homo sapiens, UniProt P52952 125-210)
Chain of NKX2-5 (Homo sapiens, UniProt P52952 125-210) (P52952 125-210): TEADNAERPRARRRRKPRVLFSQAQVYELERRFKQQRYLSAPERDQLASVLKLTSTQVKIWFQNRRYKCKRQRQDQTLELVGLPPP

NKX3-2 [10] = target: NKX3-2 (Homo sapiens, UniProt P78367 192-278, P234S)
Chain of NKX3-2 (Homo sapiens, UniProt P78367 192-278, P234S) (P78367 192-278 P234S): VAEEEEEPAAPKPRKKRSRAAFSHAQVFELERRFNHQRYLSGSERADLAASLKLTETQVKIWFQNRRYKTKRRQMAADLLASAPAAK

NKX3-2 [11] = target: NKX3-2 (Homo sapiens, UniProt P78367 192-278)
Chain of NKX3-2 (Homo sapiens, UniProt P78367 192-278) (P78367 192-278): as the sequence (P78367 192-278 P234S) above, with S43P counted along it

Chain of NKX2-5 (Homo sapiens, UniProt P52952 125-210, R139K) (P52952 125-210 R139K): as the sequence (P52952 125-210) above, with R15K counted along it

| Sequence | binding signal (NKX2-5 [1]) | binding signal (NKX2-4 [2]) | binding signal (NKX2-4 [3]) | binding signal (NKX2-4 [4]) | binding signal (NKX2-6 [5]) | binding signal (NKX2-6 [6]) | binding signal (NKX2-4 [7]) | binding signal (NKX2-6 [8]) | binding signal (NKX2-5 [9]) | binding signal (NKX3-2 [10]) | binding signal (NKX3-2 [11]) |
| --- | --- | --- | --- | --- | --- | --- | --- | --- | --- | --- | --- |
| TCAAGTGA | 12.5 upbm affinity estimate (log intensity, higher = more binding, comparable within an allelic series) | 12.5 upbm affinity estimate (log intensity, higher = more binding, comparable within an allelic series) | 13 upbm affinity estimate (log intensity, higher = more binding, comparable within an allelic series) | 12.4 upbm affinity estimate (log intensity, higher = more binding, comparable within an allelic series) | 11.7 upbm affinity estimate (log intensity, higher = more binding, comparable within an allelic series) | 13.5 upbm affinity estimate (log intensity, higher = more binding, comparable within an allelic series) | 13.1 upbm affinity estimate (log intensity, higher = more binding, comparable within an allelic series) | 10.5 upbm affinity estimate (log intensity, higher = more binding, comparable within an allelic series) | 12.4 upbm affinity estimate (log intensity, higher = more binding, comparable within an allelic series) | – | – |
| GGTACTTA | 13.1 upbm affinity estimate (log intensity, higher = more binding, comparable within an allelic series) | 12.6 upbm affinity estimate (log intensity, higher = more binding, comparable within an allelic series) | 13 upbm affinity estimate (log intensity, higher = more binding, comparable within an allelic series) | 12.5 upbm affinity estimate (log intensity, higher = more binding, comparable within an allelic series) | 12 upbm affinity estimate (log intensity, higher = more binding, comparable within an allelic series) | 13.8 upbm affinity estimate (log intensity, higher = more binding, comparable within an allelic series) | 13.1 upbm affinity estimate (log intensity, higher = more binding, comparable within an allelic series) | 11 upbm affinity estimate (log intensity, higher = more binding, comparable within an allelic series) | 12.9 upbm affinity estimate (log intensity, higher = more binding, comparable within an allelic series) | 12.8 upbm affinity estimate (log intensity, higher = more binding, comparable within an allelic series) | 12.8 upbm affinity estimate (log intensity, higher = more binding, comparable within an allelic series) |
| ACTTAAGT | 12.8 upbm affinity estimate (log intensity, higher = more binding, comparable within an allelic series) | 12.5 upbm affinity estimate (log intensity, higher = more binding, comparable within an allelic series) | 12.9 upbm affinity estimate (log intensity, higher = more binding, comparable within an allelic series) | 12.4 upbm affinity estimate (log intensity, higher = more binding, comparable within an allelic series) | 11.8 upbm affinity estimate (log intensity, higher = more binding, comparable within an allelic series) | 13.7 upbm affinity estimate (log intensity, higher = more binding, comparable within an allelic series) | 13 upbm affinity estimate (log intensity, higher = more binding, comparable within an allelic series) | 11.2 upbm affinity estimate (log intensity, higher = more binding, comparable within an allelic series) | 12.9 upbm affinity estimate (log intensity, higher = more binding, comparable within an allelic series) | 12.6 upbm affinity estimate (log intensity, higher = more binding, comparable within an allelic series) | 12.7 upbm affinity estimate (log intensity, higher = more binding, comparable within an allelic series) |
| AAGTGGAG | 12.2 upbm affinity estimate (log intensity, higher = more binding, comparable within an allelic series) | 12.4 upbm affinity estimate (log intensity, higher = more binding, comparable within an allelic series) | 12.7 upbm affinity estimate (log intensity, higher = more binding, comparable within an allelic series) | 12.3 upbm affinity estimate (log intensity, higher = more binding, comparable within an allelic series) | 11.7 upbm affinity estimate (log intensity, higher = more binding, comparable within an allelic series) | 13.3 upbm affinity estimate (log intensity, higher = more binding, comparable within an allelic series) | 12.8 upbm affinity estimate (log intensity, higher = more binding, comparable within an allelic series) | 10.6 upbm affinity estimate (log intensity, higher = more binding, comparable within an allelic series) | 12.2 upbm affinity estimate (log intensity, higher = more binding, comparable within an allelic series) | 12.7 upbm affinity estimate (log intensity, higher = more binding, comparable within an allelic series) | 12.8 upbm affinity estimate (log intensity, higher = more binding, comparable within an allelic series) |
| CCACTTGA | 13.4 upbm affinity estimate (log intensity, higher = more binding, comparable within an allelic series) | 12.9 upbm affinity estimate (log intensity, higher = more binding, comparable within an allelic series) | 13.3 upbm affinity estimate (log intensity, higher = more binding, comparable within an allelic series) | 12.8 upbm affinity estimate (log intensity, higher = more binding, comparable within an allelic series) | 12.3 upbm affinity estimate (log intensity, higher = more binding, comparable within an allelic series) | 13.9 upbm affinity estimate (log intensity, higher = more binding, comparable within an allelic series) | 13.5 upbm affinity estimate (log intensity, higher = more binding, comparable within an allelic series) | 11.5 upbm affinity estimate (log intensity, higher = more binding, comparable within an allelic series) | 13.2 upbm affinity estimate (log intensity, higher = more binding, comparable within an allelic series) | 12.5 upbm affinity estimate (log intensity, higher = more binding, comparable within an allelic series) | 12.6 upbm affinity estimate (log intensity, higher = more binding, comparable within an allelic series) |
| CACTTAAA | 13.1 upbm affinity estimate (log intensity, higher = more binding, comparable within an allelic series) | 12.7 upbm affinity estimate (log intensity, higher = more binding, comparable within an allelic series) | 13.1 upbm affinity estimate (log intensity, higher = more binding, comparable within an allelic series) | 12.6 upbm affinity estimate (log intensity, higher = more binding, comparable within an allelic series) | 12 upbm affinity estimate (log intensity, higher = more binding, comparable within an allelic series) | 13.8 upbm affinity estimate (log intensity, higher = more binding, comparable within an allelic series) | 13.2 upbm affinity estimate (log intensity, higher = more binding, comparable within an allelic series) | 11.4 upbm affinity estimate (log intensity, higher = more binding, comparable within an allelic series) | 13 upbm affinity estimate (log intensity, higher = more binding, comparable within an allelic series) | 12.7 upbm affinity estimate (log intensity, higher = more binding, comparable within an allelic series) | 12.8 upbm affinity estimate (log intensity, higher = more binding, comparable within an allelic series) |
| AAGTGGTA | 12.5 upbm affinity estimate (log intensity, higher = more binding, comparable within an allelic series) | 12.4 upbm affinity estimate (log intensity, higher = more binding, comparable within an allelic series) | 12.9 upbm affinity estimate (log intensity, higher = more binding, comparable within an allelic series) | 12.3 upbm affinity estimate (log intensity, higher = more binding, comparable within an allelic series) | 11.9 upbm affinity estimate (log intensity, higher = more binding, comparable within an allelic series) | 13.4 upbm affinity estimate (log intensity, higher = more binding, comparable within an allelic series) | 12.9 upbm affinity estimate (log intensity, higher = more binding, comparable within an allelic series) | 10.7 upbm affinity estimate (log intensity, higher = more binding, comparable within an allelic series) | 12.5 upbm affinity estimate (log intensity, higher = more binding, comparable within an allelic series) | 12.8 upbm affinity estimate (log intensity, higher = more binding, comparable within an allelic series) | 12.9 upbm affinity estimate (log intensity, higher = more binding, comparable within an allelic series) |
| CACTTAAG | 13.2 upbm affinity estimate (log intensity, higher = more binding, comparable within an allelic series) | 12.7 upbm affinity estimate (log intensity, higher = more binding, comparable within an allelic series) | 13 upbm affinity estimate (log intensity, higher = more binding, comparable within an allelic series) | 12.5 upbm affinity estimate (log intensity, higher = more binding, comparable within an allelic series) | 12.2 upbm affinity estimate (log intensity, higher = more binding, comparable within an allelic series) | 14 upbm affinity estimate (log intensity, higher = more binding, comparable within an allelic series) | 13.2 upbm affinity estimate (log intensity, higher = more binding, comparable within an allelic series) | 11.5 upbm affinity estimate (log intensity, higher = more binding, comparable within an allelic series) | 13.1 upbm affinity estimate (log intensity, higher = more binding, comparable within an allelic series) | 13 upbm affinity estimate (log intensity, higher = more binding, comparable within an allelic series) | 13.1 upbm affinity estimate (log intensity, higher = more binding, comparable within an allelic series) |
| AACCACTT | 12.9 upbm affinity estimate (log intensity, higher = more binding, comparable within an allelic series) | 12.7 upbm affinity estimate (log intensity, higher = more binding, comparable within an allelic series) | 13.1 upbm affinity estimate (log intensity, higher = more binding, comparable within an allelic series) | 12.6 upbm affinity estimate (log intensity, higher = more binding, comparable within an allelic series) | 12 upbm affinity estimate (log intensity, higher = more binding, comparable within an allelic series) | 13.7 upbm affinity estimate (log intensity, higher = more binding, comparable within an allelic series) | 13.2 upbm affinity estimate (log intensity, higher = more binding, comparable within an allelic series) | 10.9 upbm affinity estimate (log intensity, higher = more binding, comparable within an allelic series) | 12.8 upbm affinity estimate (log intensity, higher = more binding, comparable within an allelic series) | 12.9 upbm affinity estimate (log intensity, higher = more binding, comparable within an allelic series) | 12.9 upbm affinity estimate (log intensity, higher = more binding, comparable within an allelic series) |
| GTACTTGA | 13 upbm affinity estimate (log intensity, higher = more binding, comparable within an allelic series) | 12.8 upbm affinity estimate (log intensity, higher = more binding, comparable within an allelic series) | 13.2 upbm affinity estimate (log intensity, higher = more binding, comparable within an allelic series) | 12.6 upbm affinity estimate (log intensity, higher = more binding, comparable within an allelic series) | 12.1 upbm affinity estimate (log intensity, higher = more binding, comparable within an allelic series) | 13.7 upbm affinity estimate (log intensity, higher = more binding, comparable within an allelic series) | 13.3 upbm affinity estimate (log intensity, higher = more binding, comparable within an allelic series) | 11.1 upbm affinity estimate (log intensity, higher = more binding, comparable within an allelic series) | 12.8 upbm affinity estimate (log intensity, higher = more binding, comparable within an allelic series) | – | – |
| ATTAAGTG | 12.7 upbm affinity estimate (log intensity, higher = more binding, comparable within an allelic series) | 12.5 upbm affinity estimate (log intensity, higher = more binding, comparable within an allelic series) | 12.9 upbm affinity estimate (log intensity, higher = more binding, comparable within an allelic series) | 12.4 upbm affinity estimate (log intensity, higher = more binding, comparable within an allelic series) | 11.8 upbm affinity estimate (log intensity, higher = more binding, comparable within an allelic series) | 13.7 upbm affinity estimate (log intensity, higher = more binding, comparable within an allelic series) | 13 upbm affinity estimate (log intensity, higher = more binding, comparable within an allelic series) | 11 upbm affinity estimate (log intensity, higher = more binding, comparable within an allelic series) | 12.6 upbm affinity estimate (log intensity, higher = more binding, comparable within an allelic series) | 12.7 upbm affinity estimate (log intensity, higher = more binding, comparable within an allelic series) | 12.8 upbm affinity estimate (log intensity, higher = more binding, comparable within an allelic series) |
| CACTTATC | 12.8 upbm affinity estimate (log intensity, higher = more binding, comparable within an allelic series) | 12.7 upbm affinity estimate (log intensity, higher = more binding, comparable within an allelic series) | 13 upbm affinity estimate (log intensity, higher = more binding, comparable within an allelic series) | 12.5 upbm affinity estimate (log intensity, higher = more binding, comparable within an allelic series) | 12.1 upbm affinity estimate (log intensity, higher = more binding, comparable within an allelic series) | 13.8 upbm affinity estimate (log intensity, higher = more binding, comparable within an allelic series) | 13.2 upbm affinity estimate (log intensity, higher = more binding, comparable within an allelic series) | 11.2 upbm affinity estimate (log intensity, higher = more binding, comparable within an allelic series) | 12.8 upbm affinity estimate (log intensity, higher = more binding, comparable within an allelic series) | 12.7 upbm affinity estimate (log intensity, higher = more binding, comparable within an allelic series) | 12.8 upbm affinity estimate (log intensity, higher = more binding, comparable within an allelic series) |
